A number with no mark means an inactive call. Active and inactive are the calls of the source.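 Rule for the calls, unless noted: active = mean inhibition over 43.08%, the solvent-only control mean plus 3 SD; inactive = the rest.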
Experiments:
[1] = target: Nuclear receptor coactivator 3 (Homo sapiens) (UniProt Q9Y6Q9); experiment: SRC3 coactivator transcriptional activity inhibitors, confirmation, cell-based, luminescence, quadruplicate (AID 588792); conditions: HEK293 GAL4-SRC3 luciferase reporter, at 3.6 µM, hits give high values;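 note: 0% = DMSO treated cells and 100% = gossypol at 36 µM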
Sequence of Nuclear receptor coactivator 3 (Homo sapiens) (Q9Y6Q9 whole entry, looked up, the tested form may be a part): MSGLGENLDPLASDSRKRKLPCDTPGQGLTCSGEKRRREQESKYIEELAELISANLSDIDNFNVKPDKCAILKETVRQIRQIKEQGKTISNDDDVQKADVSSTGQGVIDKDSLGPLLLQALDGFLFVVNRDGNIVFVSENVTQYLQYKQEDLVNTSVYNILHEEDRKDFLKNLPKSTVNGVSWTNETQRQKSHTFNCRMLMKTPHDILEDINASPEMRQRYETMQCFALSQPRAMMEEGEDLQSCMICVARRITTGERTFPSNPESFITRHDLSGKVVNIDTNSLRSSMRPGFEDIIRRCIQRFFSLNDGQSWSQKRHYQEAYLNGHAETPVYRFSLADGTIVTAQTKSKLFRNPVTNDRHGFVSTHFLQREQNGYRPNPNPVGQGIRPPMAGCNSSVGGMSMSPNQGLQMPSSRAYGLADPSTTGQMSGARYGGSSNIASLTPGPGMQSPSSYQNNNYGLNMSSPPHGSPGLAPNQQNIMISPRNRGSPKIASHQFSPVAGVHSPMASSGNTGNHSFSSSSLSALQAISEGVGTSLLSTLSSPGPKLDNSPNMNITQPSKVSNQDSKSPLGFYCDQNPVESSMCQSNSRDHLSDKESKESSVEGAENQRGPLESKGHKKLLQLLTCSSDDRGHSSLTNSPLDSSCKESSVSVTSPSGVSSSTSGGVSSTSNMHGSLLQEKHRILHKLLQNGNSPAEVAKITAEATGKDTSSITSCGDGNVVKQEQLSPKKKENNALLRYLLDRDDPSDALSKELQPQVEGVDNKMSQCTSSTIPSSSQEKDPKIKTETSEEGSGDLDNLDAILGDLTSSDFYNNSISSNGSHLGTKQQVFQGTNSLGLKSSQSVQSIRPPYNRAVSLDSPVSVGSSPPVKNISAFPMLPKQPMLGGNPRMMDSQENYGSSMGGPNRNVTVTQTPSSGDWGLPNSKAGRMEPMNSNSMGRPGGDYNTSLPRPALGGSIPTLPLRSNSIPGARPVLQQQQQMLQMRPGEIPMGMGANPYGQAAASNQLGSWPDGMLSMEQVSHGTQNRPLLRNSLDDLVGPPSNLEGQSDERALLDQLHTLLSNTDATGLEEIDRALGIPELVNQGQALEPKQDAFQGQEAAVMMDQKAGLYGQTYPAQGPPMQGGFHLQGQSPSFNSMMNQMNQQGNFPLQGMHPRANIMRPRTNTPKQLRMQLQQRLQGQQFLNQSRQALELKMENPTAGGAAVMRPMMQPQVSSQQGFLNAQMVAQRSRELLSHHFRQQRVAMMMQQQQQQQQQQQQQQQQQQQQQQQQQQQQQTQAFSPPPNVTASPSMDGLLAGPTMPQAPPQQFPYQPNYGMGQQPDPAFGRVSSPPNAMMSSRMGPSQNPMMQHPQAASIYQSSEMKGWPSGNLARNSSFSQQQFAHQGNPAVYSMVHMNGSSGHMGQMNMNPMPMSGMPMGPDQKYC

[2] = system: transactivating tegument protein VP16 (Human herpesvirus 1), Gal4-VP16 luciferase reporter; experiment: VP16 transactivation inhibitors, counter-screen for SRC3 inhibitor project, cell-based, luminescence, high throughput (AID 588794; in the data active = inhibition above about 30%); conditions: mammalian cells, VP16-driven luciferase reporter luminescence; at 3.6 µM; hits give high values
[3] = target: Nuclear receptor coactivator 1 (Homo sapiens) (UniProt Q15788); experiment: SRC1 coactivator transcriptional activity inhibitors, confirmation, cell-based, luminescence, quadruplicate (AID 588820;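 active = mean inhibition above 46.68%, the untreated control wells mean plus 3 SD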;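 note: 0% = DMSO wells and 100% = gossypol 36 µM treated wells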); conditions: HEK293 GAL4-SRC1 luciferase reporter, at 3.6 µM, hits give high values
Sequence of Nuclear receptor coactivator 1 (Homo sapiens) (Q15788 whole entry, looked up, the tested form may be a part): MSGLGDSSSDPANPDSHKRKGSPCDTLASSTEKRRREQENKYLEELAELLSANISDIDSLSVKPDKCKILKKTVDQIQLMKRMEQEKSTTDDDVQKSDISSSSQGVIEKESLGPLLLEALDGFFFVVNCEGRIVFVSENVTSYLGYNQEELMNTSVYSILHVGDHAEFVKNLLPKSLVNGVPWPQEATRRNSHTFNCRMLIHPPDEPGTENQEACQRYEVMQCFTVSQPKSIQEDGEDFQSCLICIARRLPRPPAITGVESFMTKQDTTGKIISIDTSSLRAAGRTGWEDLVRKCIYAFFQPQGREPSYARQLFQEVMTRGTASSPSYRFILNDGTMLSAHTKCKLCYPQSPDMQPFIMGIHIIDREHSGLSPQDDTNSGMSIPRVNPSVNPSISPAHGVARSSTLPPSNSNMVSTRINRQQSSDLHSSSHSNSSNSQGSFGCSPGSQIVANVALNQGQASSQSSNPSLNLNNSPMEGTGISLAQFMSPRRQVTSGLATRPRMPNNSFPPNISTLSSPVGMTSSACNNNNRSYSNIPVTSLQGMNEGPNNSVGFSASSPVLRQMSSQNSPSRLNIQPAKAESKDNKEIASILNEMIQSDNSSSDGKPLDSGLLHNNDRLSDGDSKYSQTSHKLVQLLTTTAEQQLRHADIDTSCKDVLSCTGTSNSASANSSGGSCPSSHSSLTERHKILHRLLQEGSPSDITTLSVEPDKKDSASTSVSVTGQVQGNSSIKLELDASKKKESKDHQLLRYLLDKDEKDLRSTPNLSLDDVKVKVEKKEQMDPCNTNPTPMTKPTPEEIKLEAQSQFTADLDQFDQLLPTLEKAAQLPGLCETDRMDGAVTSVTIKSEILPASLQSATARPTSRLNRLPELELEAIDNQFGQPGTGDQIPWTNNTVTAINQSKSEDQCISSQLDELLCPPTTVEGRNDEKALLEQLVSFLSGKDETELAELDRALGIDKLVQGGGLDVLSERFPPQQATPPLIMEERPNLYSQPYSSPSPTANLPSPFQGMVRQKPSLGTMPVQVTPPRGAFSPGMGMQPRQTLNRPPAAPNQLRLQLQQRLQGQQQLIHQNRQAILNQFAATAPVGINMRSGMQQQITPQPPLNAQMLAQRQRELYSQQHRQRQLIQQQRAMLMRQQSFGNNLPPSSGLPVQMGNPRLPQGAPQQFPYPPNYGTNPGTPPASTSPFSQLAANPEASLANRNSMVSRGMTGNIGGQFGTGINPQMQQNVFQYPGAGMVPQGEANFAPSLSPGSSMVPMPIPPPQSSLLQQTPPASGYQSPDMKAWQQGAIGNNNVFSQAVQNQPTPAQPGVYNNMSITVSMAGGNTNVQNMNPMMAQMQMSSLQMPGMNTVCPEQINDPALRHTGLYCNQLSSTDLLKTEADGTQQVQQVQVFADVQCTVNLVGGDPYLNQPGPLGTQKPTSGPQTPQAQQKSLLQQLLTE

[4] = VP16 transactivation inhibitors, counter-screen for SRC1 inhibitor project, cell-based, luminescence, high throughput (AID 588824; in the data active = inhibition above about 25%); conditions: cell-based VP16 transactivation luciferase luminescence; at 3.6 µM; hits give high values
[5] = system: transactivating tegument protein VP16 (Human herpesvirus 1); experiment: VP16 transactivation reporter inhibitors, counter-screen for SRC2 inhibitor project, cell-based, luminescence, single concentration (AID 652007; in the data active = inhibition above about 36%); conditions: cell-based VP16 transactivation luciferase reporter, at 8.9 µM, hits give high values
[6] = target: Nuclear receptor coactivator 2 (Homo sapiens) (UniProt Q15596); experiment: SRC2 coactivator transcriptional activity inhibitors, confirmation, cell-based, luminescence, HEK293, triplicate (AID 652008;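 active = mean inhibition above 46.5%, the solvent-only control mean plus 3 SD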;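 note: 0% = DMSO-treated cells and 100% = Gossypol at 36 µM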); conditions: HEK293 GAL4-SRC2 luciferase reporter, at 8.9 µM, hits give high values
Sequence of Nuclear receptor coactivator 2 (Homo sapiens) (Q15596 whole entry, looked up, the tested form may be a part): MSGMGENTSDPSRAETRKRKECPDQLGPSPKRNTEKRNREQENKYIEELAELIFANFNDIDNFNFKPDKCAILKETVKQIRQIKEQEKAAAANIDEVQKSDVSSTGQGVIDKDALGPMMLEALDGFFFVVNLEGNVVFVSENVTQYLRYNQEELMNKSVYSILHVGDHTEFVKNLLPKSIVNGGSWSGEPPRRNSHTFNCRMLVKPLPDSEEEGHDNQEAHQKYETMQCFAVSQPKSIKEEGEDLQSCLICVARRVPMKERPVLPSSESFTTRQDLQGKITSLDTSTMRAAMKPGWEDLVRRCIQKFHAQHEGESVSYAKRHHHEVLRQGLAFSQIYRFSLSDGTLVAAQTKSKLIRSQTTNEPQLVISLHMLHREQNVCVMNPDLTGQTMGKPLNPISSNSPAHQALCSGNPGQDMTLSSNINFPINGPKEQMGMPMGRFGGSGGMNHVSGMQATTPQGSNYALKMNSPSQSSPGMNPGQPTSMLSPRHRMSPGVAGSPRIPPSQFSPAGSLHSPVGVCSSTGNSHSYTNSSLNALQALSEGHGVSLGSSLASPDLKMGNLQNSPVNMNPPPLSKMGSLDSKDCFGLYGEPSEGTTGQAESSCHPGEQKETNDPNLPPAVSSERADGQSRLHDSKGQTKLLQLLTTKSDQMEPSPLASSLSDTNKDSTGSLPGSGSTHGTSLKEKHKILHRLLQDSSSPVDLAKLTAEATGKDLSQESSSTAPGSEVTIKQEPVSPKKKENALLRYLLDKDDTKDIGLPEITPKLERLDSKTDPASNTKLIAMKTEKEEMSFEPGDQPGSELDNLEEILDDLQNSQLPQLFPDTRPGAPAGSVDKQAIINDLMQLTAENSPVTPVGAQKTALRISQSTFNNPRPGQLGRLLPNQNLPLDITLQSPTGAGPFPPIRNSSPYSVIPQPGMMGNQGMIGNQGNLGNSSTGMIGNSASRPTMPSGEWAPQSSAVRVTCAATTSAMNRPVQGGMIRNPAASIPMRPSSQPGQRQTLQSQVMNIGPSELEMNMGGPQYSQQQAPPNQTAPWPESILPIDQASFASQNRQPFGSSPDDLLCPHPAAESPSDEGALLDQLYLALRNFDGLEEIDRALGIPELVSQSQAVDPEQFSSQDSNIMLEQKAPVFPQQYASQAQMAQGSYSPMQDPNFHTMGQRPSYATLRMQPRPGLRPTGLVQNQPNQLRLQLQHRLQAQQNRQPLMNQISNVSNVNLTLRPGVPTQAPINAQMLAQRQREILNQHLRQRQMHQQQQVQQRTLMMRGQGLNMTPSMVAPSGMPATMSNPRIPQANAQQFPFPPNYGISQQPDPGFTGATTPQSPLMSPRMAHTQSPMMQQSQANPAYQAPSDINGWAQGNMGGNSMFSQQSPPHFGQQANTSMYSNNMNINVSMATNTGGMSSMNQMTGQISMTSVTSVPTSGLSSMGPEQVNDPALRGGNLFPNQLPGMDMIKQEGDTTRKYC

Question: With `O=C(CCCN1C(=O)/C(=C/c2ccccc2Cl)SC1=S)NNC(=O)c1ccncc1` as the compound, how does the inhibition [1] read?
Answer: 14.7%

Question: What about the inhibition [2] of the same compound?
Answer: 8.23%

Question: What about the inhibition [3] of the same compound?
Answer: 10.8%

Question: And the inhibition [4]?
Answer: 10.8%

Question: And the inhibition [5]?
Answer: 40.6% (active)

Question: And the inhibition [6]?
Answer: 65.4% (active)

Question: What does the source list for `C=CCOc1ccc(/C=C2\SC(=S)N(CCC(=O)O)C2=O)cc1`?
Answer: inhibition [1]: 32.8%; inhibition [2]: -27%; inhibition [3]: 35.5%; inhibition [4]: -38.4%; inhibition [5]: -24.5%; inhibition [6]: 91.5% (active)

Question: Which results are given for `CC(C)(C)c1ccc(C(=O)NC(=S)Nc2nc3c(s2)CCCC3)cc1`?
Answer: inhibition [1]: 20.4%; inhibition [2]: -9.66%; inhibition [3]: -33.4%; inhibition [4]: -47.4%; inhibition [5]: 0.2%; inhibition [6]: 34.8%

Question: What does the source list for `Cc1ccc2nc(-c3ccccc3)cn2c1`?
Answer: inhibition [1]: 21.2%; inhibition [2]: -9.75%; inhibition [3]: -44.9%; inhibition [4]: -21.6%; inhibition [5]: 19.2%; inhibition [6]: 51.8% (active)

Question: What does the source list for `CCn1c(Oc2ccccc2F)nc2c1c(=O)n(C)c(=O)n2C`?
Answer: inhibition [1]: 63% (active); inhibition [2]: 51% (active); inhibition [3]: 64.4% (active); inhibition [4]: 47.2% (active); inhibition [5]: -5.89%; inhibition [6]: 48.6% (active)

Question: What does the source list for `COc1ccc(-c2cncnc2-c2ccc(OC)cc2O)cc1`?
Answer: inhibition [1]: 58.9% (active); inhibition [2]: 36.3% (active); inhibition [3]: 57.1% (active); inhibition [4]: 35% (active); inhibition [5]: 14.3%; inhibition [6]: 42.5%

Question: What does the source list for `Clc1ccccc1C1=Nn2c(nnc2-c2ccncc2)SC1`?
Answer: inhibition [1]: 78.3% (active); inhibition [2]: 52.6% (active); inhibition [3]: 73.9% (active); inhibition [4]: 55.2% (active); inhibition [5]: 7.16%; inhibition [6]: 46%

Question: Which inhibition [1] does the source give for `NNC(=O)c1cc2ccccc2cc1O` here?
Answer: 67.7% (active)

Question: What about the inhibition [2] of the same compound?
Answer: 12.8%

Question: And the inhibition [3]?
Answer: 37.5%

Question: And the inhibition [4]?
Answer: 19.3%

Question: What about the inhibition [5] of the same compound?
Answer: 16.4%

Question: And the inhibition [6]?
Answer: 77.8% (active)

Question: Which results are given for `Cn1nc(C(F)(F)F)c(C#N)c1N1CCN(c2ccccc2)CC1`?
Answer: inhibition [1]: 56.3% (active); inhibition [2]: 31.5% (active); inhibition [3]: 35.6%; inhibition [4]: 19.3%; inhibition [5]: 4.83%; inhibition [6]: 27.6%

Question: With `Cc1cc(NC(c2ccc(Cl)cc2)c2ccc3cccnc3c2O)no1` (stereo not given) as the compound, how does the inhibition [1] read?
Answer: 54% (active)

Question: And the inhibition [2]?
Answer: 42% (active)

Question: And the inhibition [3]?
Answer: 28.2%

Question: What about the inhibition [4] of the same compound?
Answer: 58.8% (active)

Question: What about the inhibition [5] of the same compound?
Answer: -9.15%

Question: What about the inhibition [6] of the same compound?
Answer: 17.6%

Question: For `Cc1cc(C(=O)COc2cccnc2[N+](=O)[O-])c(C)n1-c1ccccc1`, which inhibition [1] is on record?
Answer: -5.17%

Question: And the inhibition [2]?
Answer: -52.9%

Question: What about the inhibition [3] of the same compound?
Answer: -11.3%

Question: What about the inhibition [4] of the same compound?
Answer: -70.8%

Question: And the inhibition [5]?
Answer: -71.7%

Question: And the inhibition [6]?
Answer: 68.1% (active)

Question: With `COc1ccc(-c2cn[nH]c2-c2ccc(O)cc2O)cc1` as the compound, how does the inhibition [1] read?
Answer: 67.1% (active)

Question: And the inhibition [2]?
Answer: 46.2% (active)

Question: What about the inhibition [3] of the same compound?
Answer: 53.9% (active)

Question: What about the inhibition [4] of the same compound?
Answer: 37.3% (active)

Question: And the inhibition [5]?
Answer: -0.83%

Question: What about the inhibition [6] of the same compound?
Answer: 50% (active)

Question: For `COc1cccc(Nc2ncnc3ccc(Br)cc23)c1`, which inhibition [1] is on record?
Answer: 43.5% (active)

Question: What about the inhibition [2] of the same compound?
Answer: 31% (active)

Question: What about the inhibition [3] of the same compound?
Answer: 51% (active)

Question: What about the inhibition [4] of the same compound?
Answer: 30.9% (active)

Question: What about the inhibition [5] of the same compound?
Answer: -7.29%

Question: And the inhibition [6]?
Answer: 34.5%

Question: What does the source list for `COc1ccc2[nH]c3c(c2c1)CC(C)NC3=O` (stereo not given)?
Answer: inhibition [1]: 73% (active); inhibition [2]: 49.7% (active); inhibition [3]: 67.3% (active); inhibition [4]: 52.2% (active); inhibition [5]: 14.3%; inhibition [6]: 41.6%

Question: For `COCCn1c(C)cc(C2=NNC(=NC3CC3)SC2)c1C`, which inhibition [1] is on record?
Answer: 91.2% (active)

Question: What about the inhibition [2] of the same compound?
Answer: 87.2% (active)

Question: What about the inhibition [3] of the same compound?
Answer: 85.7% (active)

Question: And the inhibition [4]?
Answer: 86.1% (active)

Question: What about the inhibition [5] of the same compound?
Answer: 90.8% (active)

Question: What about the inhibition [6] of the same compound?
Answer: 96.7% (active)

Question: What does the source list for `c1csc(C2=Nn3c(nnc3-c3ccncc3)SC2)c1`?
Answer: inhibition [1]: 72.9% (active); inhibition [2]: 58.1% (active); inhibition [3]: 67.9% (active); inhibition [4]: 50.8% (active); inhibition [5]: 29.6%; inhibition [6]: 62.6% (active)

Question: What does the source list for `C=CCn1c(C)cc(C2=NNC(=NC(C)(C)C)SC2)c1C`?
Answer: inhibition [1]: 28.8%; inhibition [2]: 33.7% (active); inhibition [3]: -25.9%; inhibition [4]: -16.9%; inhibition [5]: 17.8%; inhibition [6]: 63% (active)

Question: For `Brc1ccc2ncnc(NCc3cccnc3)c2c1`, which inhibition [1] is on record?
Answer: 70.6% (active)

Question: And the inhibition [2]?
Answer: 44% (active)

Question: What about the inhibition [3] of the same compound?
Answer: 55.9% (active)

Question: What about the inhibition [4] of the same compound?
Answer: 42.8% (active)

Question: And the inhibition [5]?
Answer: -3.67%

Question: What about the inhibition [6] of the same compound?
Answer: 39.8%

Question: With `O=C(Nc1cccc(C(F)(F)F)c1)Nc1nnc([C@@H]2C[C@H](O)[C@@H](CO)O2)s1` as the compound, how does the inhibition [1] read?
Answer: 49% (active)

Question: What about the inhibition [2] of the same compound?
Answer: 21.6%

Question: What about the inhibition [3] of the same compound?
Answer: 29.3%

Question: And the inhibition [4]?
Answer: 20.7%

Question: What about the inhibition [5] of the same compound?
Answer: 1.58%

Question: And the inhibition [6]?
Answer: 29.1%

Question: What does the source list for `COc1ccc(/C=C2\CC/C(=C\c3ccc(OC)c(OC)c3)C2=O)cc1OC`?
Answer: inhibition [1]: 30.9%; inhibition [2]: 10.7%; inhibition [3]: 16.2%; inhibition [4]: 16.9%; inhibition [5]: 41.5% (active); inhibition [6]: 77.9% (active)
